This is a sample that favours compounds with a hit; in the whole collection about 28% have one here.
CD11b adhes inh = blocks human CD11b/CD18 adhesion to fibrinogen; P05107+P11215; K562 CD11b/CD18 adhesion to fibrinogen, ATPlite luminescence; Mn2+ added to activate the integrin; inhibition, % at 10 µM; actives 0.54% (n = 93,000); AID 1497;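 active = primary inhibition of 50% or more at 10 µM, then 40% or more on retest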
CYP2C19 activ = increases human CYP2C19 enzyme activity; activation factor at 5 µM; AID 1025; 96,000 tested, under 10 active; recombinant CYP2C19, luciferin-H EGE luminescence; stronger effect = higher value; 0 = fully inhibited enzyme, 1 = untreated enzyme;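 active = activation factor of at least 2 at 5 µM in the primary screen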;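 note: 0 = wells with 2.5 mM tranylcypromine and 1 = vehicle-only wells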
Target sequence (P33261 whole entry, looked up): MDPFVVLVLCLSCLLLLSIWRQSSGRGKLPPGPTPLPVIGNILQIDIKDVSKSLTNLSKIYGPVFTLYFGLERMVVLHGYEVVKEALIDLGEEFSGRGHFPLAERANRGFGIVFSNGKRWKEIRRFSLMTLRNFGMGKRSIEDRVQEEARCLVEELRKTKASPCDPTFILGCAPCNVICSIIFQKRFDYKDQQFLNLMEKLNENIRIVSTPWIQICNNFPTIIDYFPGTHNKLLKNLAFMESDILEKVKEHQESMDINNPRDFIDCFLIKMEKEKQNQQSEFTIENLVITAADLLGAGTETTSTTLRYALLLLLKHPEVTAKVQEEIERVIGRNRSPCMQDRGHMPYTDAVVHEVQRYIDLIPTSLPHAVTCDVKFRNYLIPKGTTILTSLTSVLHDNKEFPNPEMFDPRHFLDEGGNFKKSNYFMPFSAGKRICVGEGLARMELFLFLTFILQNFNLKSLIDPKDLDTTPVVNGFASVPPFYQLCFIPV
CYP2C19 inh = human CYP2C19 inhibition. P33261. CYP2C19 Supersomes, luciferin-H EGE luminescence, 30 min. inhibition, % at 5 µM. actives 21% (n = 96,000). AID 778;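 active = CYP2C19 inhibition above a set limit at 5 µM in the primary screen, cut at about 50% in these data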;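 note: plate controls were negative control wells for no effect and 2.5 mM tranylcypromine positive control for full effect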
CYP2C9 inh = blocks human cytochrome P450 2C9; actives 20% (n = 96,000); inhibition, % at 5 µM; AID 777; CYP2C9 Supersomes, luciferin-H conversion, luminescence; P11712;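 active = blocking of liver enzyme CYP2C9 beyond about 50% at 5 µM, limit read from the data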
CYP2C9 activ = increases human cytochrome P450 2C9 activity; activation factor at 5 µM; actives 1.4% (n = 96,000); recombinant CYP2C9, luciferin-H conversion, luminescence; stronger effect = higher value; factor 1 = untreated enzyme, 0 = blocked; AID 1024; P11712;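 active = activation factor of 2 or more for CYP2C9 at a 5 µM dose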;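 note: 0 = sulfaphenazole-blocked wells and 1 = vehicle-only wells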
Mac1 fbg enh = CD11b/CD18-fibrinogen binding enhancement; P05107+P11215; K562 CD11b/CD18 adhesion to fibrinogen, ATPlite luminescence; activation, % at 10 µM; actives 0.07% (n = 93,000);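 active = 10 µM primary screen giving 50% or more activity, confirmed by 40% or more on retest at that dose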
Starred values were filed as active, the others as inactive.

Screening COC(=O)c1cccc(NC(=O)Cn2nnc3ccccc32)c1 returned CD11b adhes inh 10, CYP2C19 activ 0.4, CYP2C19 inh 64*, CYP2C9 inh 96*, CYP2C9 activ 0 and Mac1 fbg enh 1.
`COCCNC(=O)CSc1nc2cc(OC)c(OC)cc2c(=O)n1Cc1ccco1` gave CD11b adhes inh 6, CYP2C19 activ 0.7, CYP2C19 inh 28, CYP2C9 inh 83*, CYP2C9 activ 0.2 and Mac1 fbg enh 2.
For c1cnc(N2CCN(Cc3c[nH]c4ccccc34)CC2)nc1 the results were CD11b adhes inh -7, CYP2C19 activ 0.5, CYP2C19 inh 46, CYP2C9 inh 35, CYP2C9 activ 0.7 and Mac1 fbg enh -1.
Screening O=S(=O)(Nc1nc2ccccc2[nH]1)c1ccc2ccccc2c1 returned CD11b adhes inh -3, CYP2C19 activ 0.3, CYP2C19 inh 74*, CYP2C9 inh 44, CYP2C9 activ 0.6 and Mac1 fbg enh -1.
`COc1ccc(S(=O)(=O)NC2CC3CCC2C3)cc1Cl` (stereo unspecified) gave CD11b adhes inh 5, CYP2C19 activ 0.5, CYP2C19 inh 47, CYP2C9 inh -60, CYP2C9 activ 1.6 and Mac1 fbg enh -5.
`Cc1cc(C)c(NC(=O)c2cc3c(nc4sccn43)s2)c(C)c1` gave CD11b adhes inh -9, CYP2C19 activ 0.6, CYP2C19 inh 37, CYP2C9 inh 35, CYP2C9 activ 0.6 and Mac1 fbg enh 0.
Screening CC[n+]1c(/C=C2/C=C(C)CC(C)(C)C2)sc2ccc(OC)cc21 returned CYP2C19 activ 0.7, CYP2C19 inh 30, CYP2C9 inh 26 and CYP2C9 activ 0.7.
`O=C(CC1(C(F)(F)F)OCCO1)Nc1ccc2c(c1)OCO2` gave CD11b adhes inh 0, CYP2C19 activ 0.1, CYP2C19 inh 94*, CYP2C9 inh 8, CYP2C9 activ 0.9 and Mac1 fbg enh 2.
`O=c1c2ccccc2[nH]c(=S)n1CCCN1CCOCC1` gave CD11b adhes inh -4, CYP2C19 activ 0.4, CYP2C19 inh 60*, CYP2C9 inh 4, CYP2C9 activ 1 and Mac1 fbg enh -7.
Screening COc1ccc(-c2noc(CSc3nc4ccccc4c(=O)n3-c3ccccc3)n2)cc1OC returned CD11b adhes inh -14, CYP2C19 activ 0.6, CYP2C19 inh 43, CYP2C9 inh 69*, CYP2C9 activ 0.3 and Mac1 fbg enh 7.
`CCCCNC(=O)CSc1nc2ccccc2c(=O)n1CC1COc2ccccc2O1` (stereo unspecified) gave CD11b adhes inh -1, CYP2C19 activ 0.3, CYP2C19 inh 70*, CYP2C9 inh 32, CYP2C9 activ 0.7 and Mac1 fbg enh -5.
For CC(=O)c1ccc(NC(=S)N2C(C)CCCC2C)cc1 (stereo unspecified) the results were CD11b adhes inh 17, CYP2C19 activ 1.1, CYP2C19 inh -11, CYP2C9 inh -5, CYP2C9 activ 1 and Mac1 fbg enh -4.
`O=C(Nc1ccc(Cl)c([N+](=O)[O-])c1)C(Sc1ccccc1)c1ccccc1` (stereo unspecified) gave CD11b adhes inh 99 and Mac1 fbg enh -8.
For O=c1nc2ccccc2c(NS(=O)(=O)c2ccccc2)n1-c1ccccc1 the results were CD11b adhes inh -4, CYP2C19 activ 1.1, CYP2C19 inh -14, CYP2C9 inh -6, CYP2C9 activ 1.1 and Mac1 fbg enh 1.
Clc1cccc(Cl)c1COn1nnc2ccccc21 was read as CD11b adhes inh -19, CYP2C19 activ 0.5, CYP2C19 inh 49, CYP2C9 inh 30, CYP2C9 activ 0.7 and Mac1 fbg enh -1.
Screening COCCOC(=O)C1=C(C)NC(SCC(=O)NC(C)(C)C)=C(C#N)C1c1ccco1 (stereo unspecified) returned CD11b adhes inh -7, CYP2C19 activ 0.2, CYP2C19 inh 82*, CYP2C9 inh 86*, CYP2C9 activ 0.1 and Mac1 fbg enh -2.
`CN(C)c1nc(N(C)C)nc(N(C#N)CN2C(=O)c3ccccc3C2=O)n1` gave CD11b adhes inh -3 and Mac1 fbg enh 47.
`OC(CNc1ccccc1)COc1ccc(OCC(O)CNc2ccccc2)cc1` (stereo unspecified) gave CD11b adhes inh -16, CYP2C19 activ 0.9, CYP2C19 inh 13, CYP2C9 inh 67*, CYP2C9 activ 0.3 and Mac1 fbg enh 2.

Compound activity (PubChem BioAssay)
